Data published in the supplement of paper PMC4206461.
A number with no mark means an inactive call.

Tests used:
[1] = system: Pseudomonas aeruginosa PA14 dppA1-A5 penta mutant + pBBR5.DppA1 (PA14_58350); experiment: respiration area under curve with compound as sole nitrogen source, 24 h (OmniLog AUC (arbitrary units)); higher = more respiration / better utilisation as nitrogen source, active = 2000 or more
Protocol: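 Biolog Phenotype MicroArray plates PM6-PM8: each di/tripeptide is the sole nitrogen source. Tetrazolium reduction was read in the OmniLog for 24 h at 37°C and summarised as area under the respiration curve (arbitrary units). Values below 2000 count as no respiration. Strain is the SBP penta mutant complemented with DppA1 on a plasmid under its native promoter. Lys/His/Cys peptides are excluded.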

[2] = system: Pseudomonas aeruginosa PA14 wild type; experiment: as above
Protocol: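 Biolog Phenotype MicroArray plates PM6-PM8: each di/tripeptide is the sole nitrogen source (IF-0 medium with succinate/ferric citrate and dye mix A). Tetrazolium reduction was read in the OmniLog every 15 min for 24 h at 37°C and summarised as area under the respiration curve (arbitrary units). The paper counts values below 2000 as no respiration and above 8000 as solid respiration. Replicate datasets are averaged.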

[3] = system: Pseudomonas aeruginosa PA14 dppBCDF deletion mutant; experiment: respiration area under curve with compound as sole nitrogen source, 24 h (OmniLog AUC (arbitrary units)); higher = more respiration / better utilisation as nitrogen source, active = 2000 or more; extreme values may be limits of the assay
Protocol: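 Biolog Phenotype MicroArray plates PM6-PM8: each di/tripeptide is the sole nitrogen source. Tetrazolium reduction was read in the OmniLog every 15 min for 24 h at 37°C and summarised as area under the respiration curve (arbitrary units). Values below 2000 count as no respiration. Strain is the dipeptide ABC transporter deletion mutant.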

Row | SMILES | respiration area under curve [1] | respiration area under curve [2] | respiration area under curve [3]
1 | CSCC[C@H](NC(=O)[C@@H](N)Cc1ccccc1)C(=O)O (plate: PM8) | 805 | 1220 | 269
2 | CSCC[C@H](N)C(=O)N[C@@H](Cc1ccccc1)C(=O)O (plate: PM7) | 680 | – | 85
3 | CC(C)[C@H](N)C(=O)N[C@@H](CC(=O)O)C(=O)O (plate: PM7) | – | 8160 (active) | 18
4 | C[C@H](NC(=O)[C@@H](N)Cc1ccc(O)cc1)C(=O)O (plate: PM7) | – | 11200 (active) | 8840 (active)
5 | NC(N)=NCCC[C@H](N)C(=O)N[C@@H](CCC(=O)O)C(=O)O (plate: PM6) | 8440 (active) | – | –
6 | CC(C)C[C@H](N)C(=O)N[C@@H](CCCN=C(N)N)C(=O)O (plate: PM6) | – | 10200 (active) | 8540 (active)
7 | N[C@@H](Cc1ccccc1)C(=O)N[C@@H](CO)C(=O)O (plate: PM7) | – | 7630 (active) | 1830
8 | C[C@@H](O)[C@H](N)C(=O)N[C@@H](CCCN=C(N)N)C(=O)O (plate: PM7) | – | 15400 (active) | 13800 (active)
9 | CC(C)C[C@H](NC(=O)[C@H](CC(C)C)NC(=O)[C@@H](N)CC(C)C)C(=O)O (plate: PM8) | – | 5700 (active) | 1800
10 | NCC(=O)N[C@@H](CC(=O)O)C(=O)O (plate: PM8) | 4090 (active) | – | –
11 | CSCC[C@H](N)C(=O)N[C@@H](Cc1ccc(O)cc1)C(=O)O (plate: PM8) | – | 1560 | 55.2
12 | CC(C)C[C@H](NC(=O)[C@@H](N)CC(=O)O)C(=O)O (plate: PM6) | – | 2690 (active) | 0
13 | CC(C)[C@H](N)C(=O)N[C@@H](CCCN=C(N)N)C(=O)O (plate: PM7) | – | 14300 (active) | 11700 (active)
14 | CC(C)[C@H](N)C(=O)N[C@@H](CCC(=O)O)C(=O)O (plate: PM8) | – | 5380 (active) | 0
15 | CC(C)C[C@@H](N)C(=O)N[C@H](CC(C)C)C(=O)O (plate: PM8) | 0 | 0 | 0
16 | CC(C)[C@H](NC(=O)[C@@H](N)CCC(=O)O)C(=O)O (plate: PM6) | – | 5390 (active) | 0
17 | C[C@H](NC(=O)[C@@H](N)[C@@H](C)O)C(=O)O (plate: PM7) | – | 10500 (active) | 3130 (active)
18 | NC(=O)C[C@H](NC(=O)[C@@H]1CCCN1)C(=O)O (plate: PM8) | 11600 (active) | – | –
19 | C[C@H](N)C(=O)NCC(=O)O (plate: PM6) | 6240 (active) | 8070 (active) | 3630 (active)

Row | SMILES | respiration area under curve [1] | respiration area under curve [2] | respiration area under curve [3]
20 | CSCC[C@H](NC(=O)[C@@H](N)[C@@H](C)O)C(=O)O (plate: PM7) | 2920 (active) | 4960 (active) | 204
21 | CC[C@H](C)[C@H](NC(=O)CNC(=O)CN)C(=O)O (plate: PM8) | 2430 (active) | 10400 (active) | 1
22 | O=C(O)CNC(=O)[C@@H]1CCCN1 (plate: PM7) | 6590 (active) | 10100 (active) | 217
23 | C[C@@H](O)[C@H](N)C(=O)NCC(=O)O (plate: PM7) | – | 8140 (active) | 0.75
24 | NCC(=O)N[C@@H](CCCN=C(N)N)C(=O)O (plate: PM6) | – | 8640 (active) | 7970 (active)
25 | NCC(=O)N[C@H](CO)C(=O)O (plate: PM8) | 408 | – | –
26 | CC(C)[C@H](NC(=O)[C@@H](N)Cc1c[nH]c2ccccc12)C(=O)O (plate: PM8) | 1060 | – | –
27 | C[C@@H](N)C(=O)NCC(=O)O (plate: PM8) | 5420 (active) | – | –
28 | CC(C)C[C@H](NC(=O)[C@@H](N)CC(C)C)C(=O)O (plate: PM6) | – | 3640 (active) | 1380
29 | C[C@H](N)C(=O)N[C@@H](Cc1c[nH]c2ccccc12)C(=O)O (plate: PM6) | 3700 (active) | 4490 (active) | 3230 (active)
30 | CC[C@H](C)[C@H](N)C(=O)N[C@@H](CC(C)C)C(=O)O (plate: PM8) | – | 6290 (active) | 924
31 | CC(C)C[C@@H](N)C(=O)NCC(=O)O (plate: PM8) | – | 0.4 | 0
32 | CC(C)[C@H](N)C(=O)N[C@@H](C)C(=O)O (plate: PM8) | – | 6590 (active) | 207
33 | NCC(=O)NCC(=O)N[C@@H](Cc1ccccc1)C(=O)O (plate: PM8) | 3750 (active) | 9740 (active) | 0
34 | CC[C@H](C)[C@H](NC(=O)[C@@H](N)CC(C)C)C(=O)O (plate: PM6) | 3910 (active) | – | –
35 | CC(C)[C@H](NC(=O)[C@H](C)N)C(=O)O (plate: PM8) | – | 9240 (active) | 700
36 | CC(C)C(N)C(=O)NC(CO)C(=O)O (centres undefined) (plate: PM8) | 6900 (active) | – | –
37 | O=C(O)CC[C@H](NC(=O)[C@@H]1CCCN1)C(=O)O (plate: PM8) | 5380 (active) | 7660 (active) | –
